Structures are written as SMILES. Active and inactive are the calls of the source. Rule for the calls: active = hit-call score of the fitted dose curve at least 0.9, where 1 is the maximum; inactive = score below 0.9.

Experiment [1] can be described thus: BSK_LPS_PGE2: BioMAP Diversity Plus: LPS Assay for Prostaglandin E2 (PGE2) Biomarker Activity (AID 2283082). The note with it: primary human HUVEC with PBMC; actives raise or lower the signal. In a few lines: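 HUVEC plus human PBMC co-culture stimulated with LPS; secreted PGE2 quantified by ELISA 24 h after chemical dosing. Activity fitted bidirectionally against DMSO baseline; parallel SRB staining (0.1% SRB after 10% TCA fixation, 560 nm) flags overt cytotoxicity.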

Read-out in experiment [2]: Macrophage colony-stimulating factor (MCSF), CSF1 (gene 1435)
The experiment is described as follows: BSK_LPS_MCSF: BioMAP Diversity Plus: LPS Assay for Macrophage colony-stimulating factor (MCSF) Biomarker Activity (AID 2283083). The note with it: primary human HUVEC with PBMC; actives raise or lower the signal. In a few lines: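 HUVEC + PBMC co-culture (human primary), 24 h post-dose; M-CSF by ELISA; gain/loss of signal fitted bidirectionally vs DMSO baseline.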

Read-out in experiment [3]: Tissue Factor, F3 (gene 2152)
In words: BSK_LPS_TissueFactor: BioMAP Diversity Plus: LPS Assay for Tissue Factor Biomarker Activity (AID 2283084). The note with it: primary human HUVEC with PBMC; actives raise or lower the signal. In short, it runs like this:
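HUVEC/PBMC co-culture, LPS-activated; CD142 ELISA read 24 h post-dose; bidirectional curve fit vs DMSO negative control.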

Read-out in experiment [4]: Tumor necrosis factor (Homo sapiens) (UniProt P01375)
In words: BSK_LPS_TNFa: BioMAP Diversity Plus: LPS Assay for Tumour Necrosis Factor alpha (TNFa) Biomarker Activity (AID 2283085). The following applies: primary human HUVEC with PBMC; actives raise or lower the signal. In short, it runs like this:
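Human umbilical vein endothelial cells co-cultured with PBMC and stimulated with LPS. TNFa was measured by ELISA 24 h after chemical dosing, fitted bidirectionally relative to DMSO.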

Read-out in experiment [5]: Vascular cell adhesion molecule 1 (VCAM1), VCAM1 (gene 7412)
In words: BSK_LPS_VCAM1: BioMAP Diversity Plus: LPS Assay for Vascular cell adhesion molecule 1 (VCAM1) Biomarker Activity (AID 2283086). The following applies: primary human HUVEC with PBMC; actives raise or lower the signal. In short, it runs like this: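 Human umbilical vein endothelial cells co-cultured with PBMC and stimulated with LPS; VCAM-1 measured by ELISA 24 h after dosing. Bidirectional curve fitting against DMSO baseline; cytotoxicity tracked in parallel by SRB total-protein staining.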

Read-out in a further experiment: CD38, CD38 (gene 952)
In words: BSK_SAg_CD38: BioMAP Diversity Plus: SAg Assay for CD38 Biomarker Activity (AID 2283087). The note with it: primary human HUVEC with PBMC; actives raise or lower the signal. In short, it runs like this: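 Human HUVEC plus PBMC co-culture stimulated with superantigen; CD38 measured by ELISA 24 h after chemical dosing. Fluorescence read-out, bidirectional fit against DMSO; cytotoxicity tracked in parallel by SRB and Alamar Blue.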

Read-out in another experiment: CD40, CD40 (gene 958)
In words: BSK_SAg_CD40: BioMAP Diversity Plus: SAg Assay for CD40 Biomarker Activity (AID 2283088). The following applies: primary human HUVEC with PBMC; actives raise or lower the signal. In a few lines:
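HUVEC/PBMC co-culture, 24 h post-dose; CD40 by ELISA, fluorescence intensity; bidirectional fit vs DMSO negative control.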

Read-out in a further experiment: CD69, CD69 (gene 969)
In words: BSK_SAg_CD69: BioMAP Diversity Plus: SAg Assay for CD69 Biomarker Activity (AID 2283089).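 For AC50: cell surface CD69 protein quantified by ELISA with fluorescence detection.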 The note with it: primary human HUVEC with PBMC; actives raise or lower the signal. In a few lines:
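Values derive from bidirectional fitting relative to DMSO vehicle. Cells: umbilical vein endothelium plus peripheral blood mononuclear cells, treated 24 h before fluorescent ELISA for CD69.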

Read-out in experiment [6]: Monocyte Chemoattractant Protein-1 (MCP1), CCL2 (gene 6347)
The experiment is described as follows: BSK_SAg_MCP1: BioMAP Diversity Plus: SAg Assay for Monocyte Chemoattractant Protein-1 (MCP1) Biomarker Activity (AID 2283090). The note with it: primary human HUVEC with PBMC; actives raise or lower the signal. In short, it runs like this:
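MCP-1 levels in the endothelial–PBMC SAg co-culture were quantified by ELISA at 24 h post-dosing; both increases and decreases versus DMSO scored. Cytotoxicity monitored by SRB total protein in parallel cultures.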

Read-out in experiment [7]: E-selectin (Homo sapiens) (UniProt P16581)
In words: BSK_SAg_Eselectin: BioMAP Diversity Plus: SAg Assay for Eselectin Biomarker Activity (AID 2283091). The following applies: primary human HUVEC with PBMC; actives raise or lower the signal. In short, it runs like this: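 E-selectin ELISA readout at 24 h post-dosing in human umbilical vein endothelial cell/PBMC co-culture; gain or loss of signal fitted relative to DMSO baseline.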

Read-out in experiment [8]: Monokine induced gamma interferon (MIG), CXCL9 (gene 4283)
In words: BSK_SAg_MIG: BioMAP Diversity Plus: SAg Assay for Monokine induced gamma interferon (MIG) Biomarker Activity (AID 2283092). The note with it: primary human HUVEC with PBMC; actives raise or lower the signal. In a few lines:
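Values reflect bidirectional fitting of ELISA-measured MIG against DMSO vehicle, taken 24 h after dosing of a co-culture of human umbilical vein endothelial cells and peripheral blood mononuclear cells.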

Experiment [9] in a line: BSK_SAg_PBMCCytotoxicity: PBMC Cytotoxicity Assessment in the BioMAP Diversity Plus: SAg Assay (AID 2283093).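 For AC50: PBMC superantigen activated with SEB plus TSST-1 one hour after compound addition.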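 Note: PBMC viability measured as Alamar Blue reduction fluorescence at 546/580 nm; fitted both ways against DMSO so a hit may be loss or gain of signal.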 The following applies: primary human HUVEC with PBMC. In a few lines:
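Human umbilical vein endothelial cells co-cultured with PBMC; PBMC (75,000/well) pre-treated with compound 1 h, then activated with SEB and TSST-1 (20 ng/mL final each) for 90 h. Alamar Blue added 6 h, fluorescence 546/580 nm; bidirectional fit versus DMSO.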

Read-out in experiment [10]: Interleukin-8 (IL8), CXCL8 (gene 3576)
The experiment is described as follows: BSK_SAg_IL8: BioMAP Diversity Plus: SAg Assay for Interleukin-8 (IL8) Biomarker Activity (AID 2283094). The following applies: primary human HUVEC with PBMC; actives raise or lower the signal. In short, it runs like this: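 Human umbilical vein endothelial cells co-cultured with PBMC, stimulated with superantigen; IL-8 measured by ELISA 24 h after chemical dosing. Bidirectional fitting versus DMSO; SRB staining in parallel cultures tracks cytotoxicity.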

Experiment [11] in a line: BSK_SAg_Proliferation: Cell Proliferation Assessment in the BioMAP Diversity Plus: SAg Assay (AID 2283095). The following applies: primary human HUVEC with PBMC. In short, it runs like this:
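Human umbilical vein endothelial cells co-cultured with PBMC; sulforhodamine B total-protein staining (0.1% SRB after 10% TCA fixation, absorbance 560 nm) at 96 h in sub-confluent culture. Fitted bidirectionally against DMSO.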

Experiment [12] in a line: BSK_SAg_SRB: Viability Assessment in the BioMAP Diversity Plus: SAg Assay (AID 2283096).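 Note: cells read one day after compound addition; hits may be either gain or loss of signal compared with DMSO.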 The following applies: primary human HUVEC with PBMC. In a few lines:
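Endothelial/PBMC primary human co-culture; compound 24 h; fix 10% TCA, stain 0.1% SRB, A560; protein content as cytotoxicity proxy; bidirectional curve fit, DMSO = baseline.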

Tumor necrosis factor (Homo sapiens), sequence (P01375 whole entry, looked up): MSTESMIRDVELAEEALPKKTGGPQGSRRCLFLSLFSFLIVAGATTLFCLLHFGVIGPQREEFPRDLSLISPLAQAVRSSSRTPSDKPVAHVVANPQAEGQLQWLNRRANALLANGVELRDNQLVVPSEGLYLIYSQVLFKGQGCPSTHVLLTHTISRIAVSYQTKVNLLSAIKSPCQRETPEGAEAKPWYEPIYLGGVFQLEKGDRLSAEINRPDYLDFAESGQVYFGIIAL
E-selectin (Homo sapiens), sequence (P16581 whole entry, looked up): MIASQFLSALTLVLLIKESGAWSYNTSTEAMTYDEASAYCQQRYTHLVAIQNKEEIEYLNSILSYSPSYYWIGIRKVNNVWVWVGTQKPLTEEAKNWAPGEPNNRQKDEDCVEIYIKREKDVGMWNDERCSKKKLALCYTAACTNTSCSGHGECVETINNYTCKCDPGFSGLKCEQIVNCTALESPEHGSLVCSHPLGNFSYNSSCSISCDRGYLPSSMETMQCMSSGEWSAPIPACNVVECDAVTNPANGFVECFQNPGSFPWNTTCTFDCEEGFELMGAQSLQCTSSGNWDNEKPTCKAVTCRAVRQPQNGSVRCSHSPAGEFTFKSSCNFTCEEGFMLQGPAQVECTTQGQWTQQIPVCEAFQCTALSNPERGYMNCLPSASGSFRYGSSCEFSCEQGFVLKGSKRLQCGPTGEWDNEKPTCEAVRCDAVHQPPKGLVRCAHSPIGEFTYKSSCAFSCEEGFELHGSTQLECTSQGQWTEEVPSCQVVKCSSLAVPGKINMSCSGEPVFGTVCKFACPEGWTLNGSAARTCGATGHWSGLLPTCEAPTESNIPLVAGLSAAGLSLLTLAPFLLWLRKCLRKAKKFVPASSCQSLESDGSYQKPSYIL

Consider `[As]#[In]`, for which the outcome in experiment [1] is “inactive”; in [2], “inactive”; in [3] it was “inactive”; in [4], “inactive”; in [5], “inactive”; with CD38, CD38 (gene 952), “inactive”. Also, the outcome with CD40, CD40 (gene 958) was “inactive”; with CD69, CD69 (gene 969), “inactive”; in [6] it was “inactive”; in experiment [7], “inactive”; in experiment [8], “inactive”; in experiment [9], “inactive”. Moreover, the outcome in [10], in experiment [11] and in [12] was inactive.
For the compound `CCCCC(CC)COC(=O)c1ccc(C(=O)OCC(CC)CCCC)c(C(=O)OCC(CC)CCCC)c1` (stereo not given), the outcome is “inactive” in experiment [1]; “inactive” in [2]; “inactive” in [3]; “inactive” in experiment [4]; “inactive” in experiment [5]; “inactive” with CD38, CD38 (gene 952). Besides, the outcome with CD40, CD40 (gene 958) was “inactive”; with CD69, CD69 (gene 969) it was “inactive”; in [6], “inactive”; in experiment [7] it was “inactive”; in experiment [8], “inactive”; in experiment [9] it was “inactive”. The outcome in experiment [10], in experiment [11] and in experiment [12] was inactive.
As to `CO[C@@H]1[C@H](OC(=O)NC(=O)CCl)CC[C@]2(CO2)[C@H]1[C@@]1(C)O[C@@H]1CC=C(C)C`, the AC50 is 6.2 µM (active) in [1]; 3.16 µM (active) in experiment [2]; 10 µM (active) in [4]; 7.31 µM (active) in experiment [5]; 6.2 µM (active) with CD38, CD38 (gene 952); 7.52 µM (active) with CD40, CD40 (gene 958). The half-maximal activity concentration (AC50) in experiment [7] was 3.89 µM (active); in experiment [10] it was 2.58 µM (active); in experiment [11], 2.45 µM (active). For the same compound, the outcome in [3] was “inactive”; with CD69, CD69 (gene 969) it was “inactive”; in experiment [6] it was “inactive”; in experiment [8] it was “inactive”; in [9], “inactive”; in experiment [12], “inactive”.
As for `Oc1ccccc1Cl`, the outcome in experiment [1] was “inactive”; in [2], “inactive”; in [3], “inactive”; in [4] it was “inactive”; in experiment [5], “inactive”; with CD38, CD38 (gene 952), “inactive”. Moreover, the outcome was “inactive” with CD40, CD40 (gene 958); “inactive” with CD69, CD69 (gene 969); “inactive” in [6]; “inactive” in [7]; “inactive” in [8]; “inactive” in [9]. Further, the outcome in experiment [10], in [11] and in experiment [12] was inactive.
With `ClC1=C(Cl)[C@]2(Cl)[C@H]3[C@H]([C@@H]4C=C[C@H]3C4)[C@@]1(Cl)C2(Cl)Cl`, the result in [1] was inactive. Also, the AC50 is 31.6 µM (active) in experiment [2]; 31.2 µM (active) in experiment [3]; 31.5 µM (active) in experiment [4]; 29.8 µM (active) in experiment [5]; 16.8 µM (active) with CD38, CD38 (gene 952); 27.9 µM (active) with CD40, CD40 (gene 958). Further, the AC50 in the experiment with CD69, CD69 (gene 969) was 27.5 µM (active); in experiment [6], 31.3 µM (active); in [7], 32.7 µM (active); in [8], 35 µM (active); in experiment [9] it was 15.4 µM (active); in experiment [10], 30.9 µM (active). In addition, the AC50 in [11] is 15 µM (active); in experiment [12] it was 25.8 µM (active).
On to `CC(C)N(Cc1ccccc1)C(=O)C(C)(C)C`, for which the outcome was “inactive” in [1]; “inactive” in [2]; “inactive” in experiment [3]; “inactive” in experiment [4]; “inactive” in [5]; “inactive” with CD38, CD38 (gene 952). The outcome in the experiment with CD40, CD40 (gene 958) is “inactive”; with CD69, CD69 (gene 969) it was “inactive”; in experiment [6], “inactive”; in experiment [7] it was “inactive”; in [8], “inactive”; in experiment [9] it was “inactive”. For the same compound, the result in experiment [10], in experiment [11] and in experiment [12] was inactive.
As for `O=[N+]([O-])c1ccc(Oc2ccc(Cl)cc2Cl)cc1`, the outcome was “inactive” in experiment [1]; “inactive” in experiment [3]; “inactive” in experiment [4]; “inactive” in experiment [5]; “inactive” in the experiment with CD69, CD69 (gene 969); “inactive” in [8]. Also, the outcome in [9] and in [12] was inactive. Besides, the half-maximal activity concentration (AC50) in [2] is 31.1 µM (active); with CD38, CD38 (gene 952), 29.8 µM (active); with CD40, CD40 (gene 958), 20 µM (active); in experiment [6], 29.1 µM (active); in experiment [7], 27.4 µM (active); in experiment [10], 33.9 µM (active). Besides, the AC50 in [11] was 32 µM (active).
As to `Clc1ccc(Cl)c(Cl)c1`, the outcome is “inactive” in experiment [1]; “inactive” in experiment [2]; “inactive” in [3]; “inactive” in experiment [4]; “inactive” in experiment [5]; “inactive” with CD38, CD38 (gene 952). The outcome was “inactive” with CD40, CD40 (gene 958); “inactive” in the experiment with CD69, CD69 (gene 969); “inactive” in [6]; “inactive” in experiment [7]; “inactive” in experiment [8]; “inactive” in experiment [9]. For the same compound, the result in experiment [10], in experiment [11] and in experiment [12] was inactive.

As a reminder, the AC50 is the concentration at which the activity in the assay is half-maximal.

The values above are taken from PubChem BioAssay (EPA / NIEHS).
